These results are taken from PubChem BioAssay (EPA / NIEHS).

Records with an inconclusive call do not appear. Activity calls are given as the source filed them. How the source made its calls, unless noted: active means hit-call score of the fitted dose curve at least 0.9, where 1 is the maximum; inconclusive means response in the unintended direction; inactive means score below 0.9.

Test [1] has as its target Bile acid receptor (Homo sapiens) (UniProt Q96RI1). Put plainly: ATG_IR1_CIS: Attagene CIS-FACTORIAL HepG2 Assay for human Nuclear Receptor Subfamily 1 Group H Member 4 (NR1H4), IR1 submotif (AID 2282946; active means hit-call score of the fitted dose curve at least 0.9, where 1 is the maximum; inactive means score below 0.9). To be noted: IR1 reporter transcription, actives raise or lower the signal. In a few lines:
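HepG2 cells transiently transfected with multiplexed cis-element reporter units read endogenous transcription factor activity. After 24 h compound exposure, reporter mRNA was quantified by RT-PCR, fluorescent labelling, HpaI digestion and capillary electrophoresis; bidirectional fitting versus DMSO baseline.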

For test [2], the target named is Estrogen-related receptor gamma (Homo sapiens) (UniProt P62508). Put plainly: ATG_ERRg_TRANS: Attagene TRANS-FACTORIAL HepG2 Assay for human Estrogen-Related Receptor gamma (ERRg) (AID 2282977).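 Further: hits increase reporter signal over DMSO so potencies reflect activators.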 As to conditions: HepG2 Attagene TRANS reporter, ERRg transactivation. The essentials:
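Induction of reporter transcripts through a chimeric NR-Gal4 protein is quantified in transfected human HepG2 liver cells after 24 h chemical exposure, using RT-PCR with capillary electrophoresis detection and DMSO as baseline.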

Test [3] has as its target human Vitamin D Receptor (VDR), VDR (gene 7421) (UniProt P11473). Put plainly: ATG_VDR_TRANS: Attagene TRANS-FACTORIAL HepG2 Assay for human Vitamin D Receptor (VDR) (AID 2283022). In a few lines: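 HepG2 cells were transiently transfected with multiple GAL4-UAS reporter units, so signal reflects exogenous chimeric receptor-Gal4 activity. After 24 h compound exposure, reporter mRNA was measured by RT-PCR, fluorescent labelling and capillary electrophoresis, fitted for gain of signal versus DMSO.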

Test [4] can be described thus: CCTE_Shafer_MEA_acute_AB: CCTE's Alamar Blue Assay for Cytotoxicity in the Neural Acute Assay, Shafer Lab (AID 2284069).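 Further: active compounds lower the viability signal compared with DMSO wells.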 In a few lines: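 Resazurin reduction (CellTiter Blue, 1:6 in fresh medium) read at ex 544/em 590 nm marks viability loss relative to DMSO. Cells: primary rat cortical neuron networks on microelectrode arrays, treated after baseline recording at 13 or 15 days in vitro.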

For test [5], the target named is Aryl hydrocarbon receptor (Homo sapiens) (UniProt P35869). Put plainly: ATG_Ahr_CIS: Attagene CIS-FACTORIAL HepG2 Assay for human Aryl Hydrocarbon Receptor (Ahr) (AID 2282930; active means hit-call score of the fitted dose curve at least 0.9, where 1 is the maximum; inactive means score below 0.9). To be noted: HepG2 AhR cis-factorial reporter transcription; actives raise or lower the signal. The essentials:
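HepG2, transient MRTU (cis) transfection, 24 h exposure. RNA → cDNA → PCR → 6-FAM primer extension → HpaI 2 h 37 C → CE. Fit: bidirectional, DMSO baseline.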

Test [6] in a line: ATG_AP_2_CIS: Attagene CIS-FACTORIAL HepG2 Assay for human Activator Protein 2 (AP-2) (AID 2282932; active means hit-call score of the fitted dose curve at least 0.9, where 1 is the maximum; inactive means score below 0.9). As to conditions: HepG2 AP-2 cis-reporter, Attagene transcription factor profiling; actives raise or lower the signal. In a few lines:
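Endogenous transcription factor activity is reported through transfected multiplex reporter constructs in HepG2, after 24 h of compound exposure. Transcripts were quantified by RT-PCR and capillary electrophoresis of fluorescent fragments. Bidirectional fit against DMSO.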

The nature of test [7]: ATG_ERE_CIS: Attagene CIS-FACTORIAL HepG2 Assay for Estrogen Response Element (ERE) (AID 2282940; active means hit-call score of the fitted dose curve at least 0.9, where 1 is the maximum; inactive means score below 0.9). As to conditions: HepG2 ERE cis-reporter, Attagene RNA transcript; actives raise or lower the signal. The essentials:
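After a 24 h chemical treatment, RNA from reporter-transfected HepG2 cells is reverse-transcribed, PCR-amplified and fluorescently labelled. Fragments separated by capillary electrophoresis give reporter signal; DMSO serves as negative control.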

Test [8] has as its target Estrogen receptor (Homo sapiens) (UniProt P03372). Put plainly: ATG_ERa_TRANS: Attagene TRANS-FACTORIAL HepG2 Assay for human Estrogen Receptor alpha (ERa) (AID 2282970). To be noted: HepG2 Attagene TRANS ERa GAL4 reporter, mRNA. The essentials:
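One of 30 multiplexed endpoints from a HepG2 TRANS system, this one reports ERa-Gal4-driven reporter mRNA. Transcripts were quantified 24 hours post-dosing by fluorescent RT-PCR and capillary electrophoresis, with activity scored as induction over DMSO.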

The target of test [9] is Peroxisome proliferator-activated receptor gamma (Homo sapiens) (UniProt P37231). Put plainly: ATG_PPARg_TRANS: Attagene TRANS-FACTORIAL HepG2 Assay for human Peroxisome Proliferator-activated Receptor-gamma (PPARg) (AID 2283007). The essentials:
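After 24 h of chemical exposure, transfected HepG2 cells carrying PPARγ-Gal4 chimera reporter constructs are lysed for RNA. Reporter transcripts are measured by RT-PCR and capillary electrophoresis with fluorescent labelling, and gain of signal is fitted versus DMSO.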

Test [10] concerns the target Steroid hormone receptor ERR1 (Homo sapiens) (UniProt P11474). Put plainly: ATG_ERRa_TRANS: Attagene TRANS-FACTORIAL HepG2 Assay for human Estrogen-Related Receptor alpha (ERRa) (AID 2282971). As to conditions: HepG2 Attagene TRANS reporter, ERRa transactivation. The essentials: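 HepG2 cells transiently transfected with multiplexed GAL4-UAS reporter units reading chimeric ERRa-Gal4 activity; 24 h compound exposure. Reporter mRNA measured by RT-PCR, 6-FAM labelling, HpaI digest and capillary electrophoresis; gain of signal fitted versus DMSO baseline.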

Test [11] can be described thus: ATG_M_32_TRANS: Attagene TRANS-FACTORIAL HepG2 Assay for M32 Transcription Factor (Internal Marker) (AID 2282984).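 Further: transcript level of a background control reporter unit measured by RT-PCR and capillary electrophoresis.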 As to conditions: HepG2 Attagene TRANS M32 internal marker reporter. The essentials:
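Internal background reporter in transfected HepG2: after 24 h chemical exposure, RNA reverse-transcribed, reporter cDNA amplified, fluorescently labelled and HpaI-cut, then sized by capillary electrophoresis. Gain of signal fitted against DMSO control.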

In test [12] the target is Nuclear receptor subfamily 1 group I member 3 (Homo sapiens) (UniProt Q14994). Put plainly: ATG_CAR_TRANS: Attagene TRANS-FACTORIAL HepG2 Assay for human Constitutive Androstane Receptor (CAR) (AID 2282969).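 Further: activators raise reporter mRNA above DMSO so AC50 marks induction.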 To be noted: HepG2 Attagene TRANS-FACTORIAL CAR reporter. In a few lines:
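Signal is reporter mRNA induction relative to DMSO, measured 24 h after dosing by RT-PCR with fluorescent primer extension and capillary electrophoresis. Human HepG2 liver cells carried transiently transfected chimeric NR-Gal4/GAL4-UAS reporter constructs.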

For test [13], the target named is Oxysterols receptor LXR-beta (Homo sapiens) (UniProt P55055). Put plainly: ATG_LXRb_TRANS: Attagene TRANS-FACTORIAL HepG2 Assay for human Liver X Receptor beta (LXRb) (AID 2282981). As to conditions: HepG2 Attagene TRANS GAL4-LXRb reporter, mRNA. In a few lines:
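After 24 h chemical treatment of transfected HepG2 cells carrying exogenous NR-Gal4 chimeras, reporter mRNA was quantified by fluorescent RT-PCR and capillary electrophoresis; activity taken as increase over DMSO controls.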

Test [14] addresses Thyroid hormone receptor alpha (Rattus norvegicus) + Thyroid hormone receptor beta (Rattus norvegicus) (UniProt P18113+P63059). Put plainly: TOX21_TR_LUC_GH3_Antagonist_Followup: Tox21 GH3 Thyroid Hormone Receptor Antagonism Luciferase Follow-Up Assay (AID 2283942). In a few lines: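 Loss of T3-driven (1.0 nM final) reporter activity in GH3 cells was read by ONE-Glo luminescence after 24 h incubation at 37C; 15-point compound series spanned 92 uM to 5nM final, 1,500 cells/well.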

Test [15] can be described thus: TOX21_TRB_BLA_Antagonist_Followup_viability: Viability Assessment in the Tox21 Thyroid Hormone Receptor beta Antagonism Beta-lactamase (BLA) Follow-Up Assay (AID 2283961). The essentials: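 HEK293T cells stably expressing GAL4-DBD/human TRβ-LBD with UAS-bla reporter, 3,000 cells/well in phenol red-free DMEM, 2% charcoal-stripped FBS. Compounds at 11 concentrations in triplicate, 18 h at 37C/5% CO2; viability by CellTiter-Glo luminescence after 30 min at room temperature.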

In test [16] the target is Retinoic acid receptor RXR-alpha (Homo sapiens) (UniProt P19793). Put plainly: TOX21_TR_RXR_BLA_Antagonist_Followup_ratio: Tox21 Thyroid Hormone Receptor beta Retinoid X Receptor alpha (RXRa) Antagonism Beta-lactamase (BLA) Follow-Up Assay, Ratio (AID 2283972). In a few lines:
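RXRa-UAS-bla HEK293T cells in phenol red-free DMEM with 2% charcoal-stripped FBS; compounds at 11 concentrations in triplicate, 16 h at 37C. LiveBLAzer FRET-B/CCF4-AM substrate 2 h at room temperature; read as 460:530 nm ratio versus DMSO.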

A short description of test [17]: TOX21_TR_RXR_BLA_Antagonist_Followup_viability: Viability Assessment in the Tox21 Thyroid Hormone Receptor beta Retinoid X Receptor alpha (RXRa) Antagonism Beta-lactamase (BLA) Follow-Up Assay (AID 2283979). In a few lines: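 Follow-up compounds (11 concentrations, triplicate) were incubated 16 h at 37C/5% CO2 with HEK293T RXRa-bla cells seeded at 2,500/well in charcoal-stripped-serum medium. ATP content by CellTiter-Glo luminescence gave viability; curves fitted in both directions against DMSO.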

A word on the AC50: it is the midpoint of the concentration-response curve, whichever way the signal moves.

Chain of Bile acid receptor (Homo sapiens) (Q96RI1 whole entry, looked up): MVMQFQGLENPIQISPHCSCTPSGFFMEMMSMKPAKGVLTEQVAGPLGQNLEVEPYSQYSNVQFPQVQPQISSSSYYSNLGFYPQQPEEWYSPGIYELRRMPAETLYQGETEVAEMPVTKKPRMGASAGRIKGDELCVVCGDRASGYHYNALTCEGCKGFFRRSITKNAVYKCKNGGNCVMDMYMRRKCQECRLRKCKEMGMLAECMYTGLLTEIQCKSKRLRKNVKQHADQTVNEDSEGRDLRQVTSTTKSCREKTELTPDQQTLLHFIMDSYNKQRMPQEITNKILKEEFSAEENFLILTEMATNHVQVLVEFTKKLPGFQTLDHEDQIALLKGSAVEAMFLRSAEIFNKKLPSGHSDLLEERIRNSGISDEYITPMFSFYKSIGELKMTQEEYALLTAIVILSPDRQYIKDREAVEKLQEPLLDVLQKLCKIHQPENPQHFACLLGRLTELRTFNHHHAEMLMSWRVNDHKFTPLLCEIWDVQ
Chain of human Vitamin D Receptor (VDR), VDR (gene 7421) (P11473 whole entry, looked up, the tested form may be a part): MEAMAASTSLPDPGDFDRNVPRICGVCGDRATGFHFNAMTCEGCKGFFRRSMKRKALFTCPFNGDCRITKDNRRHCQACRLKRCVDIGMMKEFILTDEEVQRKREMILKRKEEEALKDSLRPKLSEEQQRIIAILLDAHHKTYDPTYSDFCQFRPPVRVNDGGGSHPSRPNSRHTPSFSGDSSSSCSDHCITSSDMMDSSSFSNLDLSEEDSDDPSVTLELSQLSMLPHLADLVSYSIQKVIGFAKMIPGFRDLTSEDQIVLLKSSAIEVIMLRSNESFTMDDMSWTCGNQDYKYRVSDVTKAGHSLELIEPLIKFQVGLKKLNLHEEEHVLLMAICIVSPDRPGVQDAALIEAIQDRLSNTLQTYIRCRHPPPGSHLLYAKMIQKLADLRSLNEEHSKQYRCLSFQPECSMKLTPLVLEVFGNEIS
Chain of Retinoic acid receptor RXR-alpha (Homo sapiens) (P19793 whole entry, looked up): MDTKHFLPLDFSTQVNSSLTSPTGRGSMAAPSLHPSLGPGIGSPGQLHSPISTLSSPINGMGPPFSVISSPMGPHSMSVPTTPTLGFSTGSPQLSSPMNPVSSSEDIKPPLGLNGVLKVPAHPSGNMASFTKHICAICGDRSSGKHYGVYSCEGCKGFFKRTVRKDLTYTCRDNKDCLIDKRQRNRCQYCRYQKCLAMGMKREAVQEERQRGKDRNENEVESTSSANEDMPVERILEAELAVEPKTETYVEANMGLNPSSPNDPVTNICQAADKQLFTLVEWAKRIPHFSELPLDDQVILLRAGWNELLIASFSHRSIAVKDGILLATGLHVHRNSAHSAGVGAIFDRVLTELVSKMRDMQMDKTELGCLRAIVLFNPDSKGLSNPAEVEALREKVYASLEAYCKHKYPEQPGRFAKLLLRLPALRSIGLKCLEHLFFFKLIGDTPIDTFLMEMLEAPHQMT
Chain of Nuclear receptor subfamily 1 group I member 3 (Homo sapiens) (Q14994 whole entry, looked up, the tested form may be a part): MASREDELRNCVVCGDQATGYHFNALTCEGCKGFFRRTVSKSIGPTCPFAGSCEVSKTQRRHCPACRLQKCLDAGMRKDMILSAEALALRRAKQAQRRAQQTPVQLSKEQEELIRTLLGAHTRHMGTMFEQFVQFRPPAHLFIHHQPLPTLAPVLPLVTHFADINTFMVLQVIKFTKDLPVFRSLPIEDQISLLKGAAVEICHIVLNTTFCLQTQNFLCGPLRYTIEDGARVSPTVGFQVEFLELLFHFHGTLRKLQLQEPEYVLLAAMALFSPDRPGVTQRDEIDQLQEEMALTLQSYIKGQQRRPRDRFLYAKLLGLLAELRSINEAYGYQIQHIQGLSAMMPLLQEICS
Chain of Steroid hormone receptor ERR1 (Homo sapiens) (P11474 whole entry, looked up, the tested form may be a part): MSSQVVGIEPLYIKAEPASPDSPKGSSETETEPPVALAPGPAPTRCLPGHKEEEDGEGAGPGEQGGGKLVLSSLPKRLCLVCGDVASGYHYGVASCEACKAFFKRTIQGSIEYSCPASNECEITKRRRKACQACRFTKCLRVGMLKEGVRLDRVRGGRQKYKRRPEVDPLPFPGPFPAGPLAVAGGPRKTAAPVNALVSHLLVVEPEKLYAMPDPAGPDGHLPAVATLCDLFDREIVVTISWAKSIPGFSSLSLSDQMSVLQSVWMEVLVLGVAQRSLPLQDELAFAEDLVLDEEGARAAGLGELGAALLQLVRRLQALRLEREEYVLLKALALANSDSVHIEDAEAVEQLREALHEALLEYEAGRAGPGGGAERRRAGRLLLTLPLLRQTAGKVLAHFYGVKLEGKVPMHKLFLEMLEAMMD
Chain of Peroxisome proliferator-activated receptor gamma (Homo sapiens) (P37231 whole entry, looked up, the tested form may be a part): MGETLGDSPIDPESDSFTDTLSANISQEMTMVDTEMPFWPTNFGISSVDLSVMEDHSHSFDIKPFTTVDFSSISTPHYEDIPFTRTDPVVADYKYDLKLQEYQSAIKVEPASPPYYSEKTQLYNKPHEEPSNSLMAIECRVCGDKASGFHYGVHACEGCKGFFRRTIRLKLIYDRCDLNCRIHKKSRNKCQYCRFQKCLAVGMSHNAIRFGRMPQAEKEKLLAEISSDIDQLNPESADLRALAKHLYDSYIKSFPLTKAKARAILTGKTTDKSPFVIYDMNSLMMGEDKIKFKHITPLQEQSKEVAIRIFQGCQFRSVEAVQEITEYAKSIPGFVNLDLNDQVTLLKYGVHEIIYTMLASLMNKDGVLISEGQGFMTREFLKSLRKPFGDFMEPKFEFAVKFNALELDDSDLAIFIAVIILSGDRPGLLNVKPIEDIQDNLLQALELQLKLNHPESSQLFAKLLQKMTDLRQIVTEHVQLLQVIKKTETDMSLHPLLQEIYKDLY
Chain of Estrogen receptor (Homo sapiens) (P03372 whole entry, looked up, the tested form may be a part): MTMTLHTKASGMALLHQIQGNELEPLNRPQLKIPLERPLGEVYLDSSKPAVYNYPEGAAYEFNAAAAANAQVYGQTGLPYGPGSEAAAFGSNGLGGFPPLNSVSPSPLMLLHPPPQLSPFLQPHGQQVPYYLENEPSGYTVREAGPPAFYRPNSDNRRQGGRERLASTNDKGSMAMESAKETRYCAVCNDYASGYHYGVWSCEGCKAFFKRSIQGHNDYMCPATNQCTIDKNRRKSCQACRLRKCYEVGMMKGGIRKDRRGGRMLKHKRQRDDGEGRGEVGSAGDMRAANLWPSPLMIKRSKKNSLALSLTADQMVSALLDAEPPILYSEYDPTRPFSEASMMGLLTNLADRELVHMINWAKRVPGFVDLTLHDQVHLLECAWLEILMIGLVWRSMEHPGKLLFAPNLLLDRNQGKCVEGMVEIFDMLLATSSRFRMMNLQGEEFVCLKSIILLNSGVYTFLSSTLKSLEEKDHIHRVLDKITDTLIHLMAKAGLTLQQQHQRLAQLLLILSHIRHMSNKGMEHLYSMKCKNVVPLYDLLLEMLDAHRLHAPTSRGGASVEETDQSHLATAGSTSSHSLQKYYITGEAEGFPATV
Chain of Oxysterols receptor LXR-beta (Homo sapiens) (P55055 whole entry, looked up, the tested form may be a part): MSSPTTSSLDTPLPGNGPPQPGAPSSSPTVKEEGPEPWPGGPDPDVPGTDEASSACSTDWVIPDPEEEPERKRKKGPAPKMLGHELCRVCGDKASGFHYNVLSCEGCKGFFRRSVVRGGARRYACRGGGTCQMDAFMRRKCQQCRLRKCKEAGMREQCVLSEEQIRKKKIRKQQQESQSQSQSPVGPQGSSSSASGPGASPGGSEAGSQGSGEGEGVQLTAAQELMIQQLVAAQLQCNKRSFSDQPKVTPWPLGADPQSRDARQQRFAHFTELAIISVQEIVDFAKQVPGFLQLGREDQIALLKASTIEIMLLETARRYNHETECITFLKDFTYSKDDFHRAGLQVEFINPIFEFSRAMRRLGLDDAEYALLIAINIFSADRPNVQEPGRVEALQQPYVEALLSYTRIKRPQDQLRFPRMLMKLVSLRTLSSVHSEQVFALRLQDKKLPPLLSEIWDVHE
Chain of Aryl hydrocarbon receptor (Homo sapiens) (P35869 whole entry, looked up): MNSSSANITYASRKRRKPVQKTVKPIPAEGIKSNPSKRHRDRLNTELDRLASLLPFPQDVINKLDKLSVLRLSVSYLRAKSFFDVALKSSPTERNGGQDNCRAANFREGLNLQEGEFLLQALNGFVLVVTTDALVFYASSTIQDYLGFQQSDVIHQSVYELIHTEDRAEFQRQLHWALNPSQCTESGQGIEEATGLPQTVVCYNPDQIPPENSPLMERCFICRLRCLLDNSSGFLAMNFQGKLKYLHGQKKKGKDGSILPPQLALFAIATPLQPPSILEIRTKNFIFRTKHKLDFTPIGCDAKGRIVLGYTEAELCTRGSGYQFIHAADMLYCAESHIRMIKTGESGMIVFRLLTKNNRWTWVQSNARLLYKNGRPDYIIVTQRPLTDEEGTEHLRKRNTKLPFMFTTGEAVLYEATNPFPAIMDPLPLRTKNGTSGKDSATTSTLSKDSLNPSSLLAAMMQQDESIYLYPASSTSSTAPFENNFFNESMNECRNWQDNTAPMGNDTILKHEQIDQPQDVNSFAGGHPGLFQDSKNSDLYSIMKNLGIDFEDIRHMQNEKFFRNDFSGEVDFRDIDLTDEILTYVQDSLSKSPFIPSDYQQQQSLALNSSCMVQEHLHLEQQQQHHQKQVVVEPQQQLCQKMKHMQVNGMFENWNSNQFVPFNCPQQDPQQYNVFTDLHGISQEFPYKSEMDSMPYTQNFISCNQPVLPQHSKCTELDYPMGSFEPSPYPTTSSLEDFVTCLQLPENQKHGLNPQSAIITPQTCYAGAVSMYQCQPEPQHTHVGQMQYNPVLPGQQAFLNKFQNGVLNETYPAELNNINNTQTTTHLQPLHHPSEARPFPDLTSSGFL

Take `CC/C=C/CCO`: the outcome in test [1], in test [2] and in test [3] was inactive.

On to `Cc1c(C(N)=O)cc([N+](=O)[O-])cc1[N+](=O)[O-]`, for which the molecule was classed as inactive in test [4].

Turning to `Oc1ccc(Oc2ccccc2)cc1`, the call in test [5], in test [6] and in test [3] was inactive. In addition, the figures for the AC50 in test [7], in test [8] and in test [9] were 1540 nM (active), 1440 nM (active) and 28000 nM (active), respectively.

In the case of `CCC[Si](OC(C)=O)(OC(C)=O)OC(C)=O`, the call in test [4] was inactive.

Turning to `CCO[Si](OCC)(OCC)c1ccccc1`, the call in test [1], in test [10] and in test [11] was inactive.

Consider `N#CCN(CC#N)CCN(CC#N)CC#N`, for which the outcome in [3] was inactive.

As to `COc1ccccc1Oc1c(NS(=O)(=O)c2ccc(C(C)(C)C)cc2)nc(-c2ncccn2)nc1OCCO`, the molecule was classed as inactive in test [4].

Consider `Cc1ccnc(N)c1`, for which the molecule was classed as inactive in [1] and in test [9].

As to `CC(C)C1OCCN1CCOC(=O)NCCCCCCNC(=O)OCCN1CCOC1C(C)C` (stereo unspecified), the result in test [4] was inactive.

Consider `CC/C=C\CCCCCO`, for which the outcome in test [12] and in test [10] was inactive.

For the molecule `CCCCCCOC(=O)CCCCCCCC(=O)OCCCCCC`, the molecule was classed as inactive in test [12], in test [13] and in test [11].

For `CNCCC(Oc1ccc(C(F)(F)F)cc1)c1ccccc1` (stereo unspecified), the result in [4] was inactive.

Consider `Cc1oc(C)c(C(=O)Nc2ccccc2)c1C`, for which the result in test [14], in test [15], in test [16] and in test [17] was inactive.

As to `O=[Se](O)O`, the AC50 in [14] is 4840 nM (active); in test [15], 2020 nM (active); in [16] it was 2260 nM (active); in test [17], 5160 nM (active).

As for `CO[C@H]1C[C@@H]2CC[C@@H](C)[C@@](O)(O2)C(=O)C(=O)N2CCCC[C@H]2C(=O)O[C@H]([C@H](C)C[C@@H]2CC[C@@H](O)[C@H](OC)C2)CC(=O)[C@H](C)/C=C(\C)[C@@H](O)[C@@H](OC)C(=O)[C@H](C)C[C@H](C)\C=C/C=C/C=C/1C`, the AC50 in test [14] is 7.03 nM (active). Also, the molecule was classed as inactive in [15], in [16] and in test [17].

For the molecule `O=C(CCCCCCC(=O)Nc1ccccc1)NO`, the AC50 in [14] was 5800 nM (active). Moreover, the molecule was classed as inactive in test [15], in test [16] and in test [17].
